From PubChem BioAssay (NCI) come the findings set out here.

Compounds without any hit were thinned out: in the full panel of roughly 83,000, 20% have a hit.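 48-hour exposure, single concentration, 96-well plates; percent growth endpoint where 0 means no net growth. Active: below 10.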 Values without a mark were called inactive. The source made the active and inactive calls.

Some test systems named below: HCT-15 colon; HT29 colon; SNB-75 CNS; SNB-19 CNS; U251 CNS; PC-3 prostate; SK-MEL-5 melanoma; UACC-62 melanoma; LOX IMVI melanoma; SK-MEL-28 melanoma; EKVX NSCLC; SN12C renal; UO-31 renal; TK-10 renal; ACHN renal; CAKI-1 renal; A498 renal; CCRF-CEM leukemia; MOLT-4 leukemia.
Experiment in all cases: NCI-60 one-dose screen, 48 h (100 = growth as untreated, 0 = no growth, -100 = all killed)
Common to all, as to conditions: 10 µM unless noted

As to `O=C(Cc1ccc(/C=C/C(=O)c2ncc[nH]2)cc1)Nc1ccc(Br)cc1`, the growth in the experiment on HCT-15 colon was -5.46% (active); in the experiment on HT29 colon, -21% (active); in the experiment with SNB-75 CNS it was 40.5%; in the experiment on SNB-19 CNS, 8.45% (active); with U251 CNS it was -63.5% (active); with PC-3 prostate, 17%. Besides, the growth is 54.8% in the experiment on SK-MEL-5 melanoma; 31% in the experiment on UACC-62 melanoma; -65% (active) in the experiment with LOX IMVI melanoma; 73.4% in the experiment on SK-MEL-28 melanoma; 38.6% in the experiment with EKVX NSCLC; 9.91% (active) with SN12C renal. Also, the growth is -40% (active) in the experiment with UO-31 renal; 75.5% in the experiment with TK-10 renal; 2.05% (active) in the experiment with ACHN renal; 32.5% with CAKI-1 renal; 73.5% in the experiment with A498 renal; 6.63% (active) in the experiment on CCRF-CEM leukemia. The growth with MOLT-4 leukemia was 2.86% (active).
For `CCN(CC)CCNC(=O)c1c(C)[nH]c(/C=C2\C(=O)Nc3ccc(F)cc32)c1C`, the growth with HCT-15 colon was 11%; in the experiment with HT29 colon, -53.9% (active); in the experiment with SNB-75 CNS it was 18.2%; in the experiment with SNB-19 CNS, 9.51% (active); in the experiment on U251 CNS, -79.3% (active); in the experiment on PC-3 prostate it was 21.6%. The growth was -98% (active) in the experiment on SK-MEL-5 melanoma; -63.6% (active) in the experiment with UACC-62 melanoma; -81.9% (active) with LOX IMVI melanoma; -69.1% (active) in the experiment with SK-MEL-28 melanoma; 17.8% in the experiment on EKVX NSCLC; 26% in the experiment with SN12C renal. Further, the growth in the experiment on UO-31 renal is 7.88% (active); in the experiment on TK-10 renal, 27.1%; in the experiment with ACHN renal it was -12.8% (active); in the experiment with CAKI-1 renal, 17.5%; in the experiment with A498 renal it was 47.4%; with CCRF-CEM leukemia it was 7.54% (active). Besides, in the experiment on MOLT-4 leukemia, the growth is 17%.
On to `CCN(CCO)CCCOc1ccc2c(Nc3cc(CC(=O)Nc4cccc(F)c4)[nH]n3)ncnc2c1`, for which the growth in the experiment with HCT-15 colon was 52.5%; with HT29 colon it was -1.18% (active); in the experiment on SNB-75 CNS, 76.3%; in the experiment on SNB-19 CNS it was 39.1%; in the experiment with U251 CNS, 39.8%; in the experiment on PC-3 prostate, 62.6%. Moreover, the growth in the experiment on SK-MEL-5 melanoma was 63.3%; with UACC-62 melanoma, -4.86% (active); with LOX IMVI melanoma, 17.8%; in the experiment with SK-MEL-28 melanoma, -6.81% (active); in the experiment on EKVX NSCLC it was 51.8%; in the experiment with SN12C renal, 46.9%. The growth was 50.4% with UO-31 renal; 31.5% in the experiment on TK-10 renal; 48.9% in the experiment with ACHN renal; 35.4% with CAKI-1 renal; 47.4% in the experiment on A498 renal; 40.3% in the experiment on CCRF-CEM leukemia. Moreover, the growth with MOLT-4 leukemia was 36.3%.
Turning to `N#Cc1ccc(-n2nnc3ccccc32)cc1C#N`, the growth is 99.8% in the experiment on HCT-15 colon; 108% with HT29 colon; 121% with SNB-75 CNS; 112% in the experiment with SNB-19 CNS; 91.3% with U251 CNS; 101% in the experiment with PC-3 prostate. The growth with SK-MEL-5 melanoma was 97.6%; in the experiment on UACC-62 melanoma, 94.5%; in the experiment with LOX IMVI melanoma it was 99.4%; in the experiment on SK-MEL-28 melanoma, 104%; in the experiment on EKVX NSCLC, 79.2%; in the experiment on SN12C renal, 101%. Moreover, the growth with UO-31 renal is 88.5%; in the experiment with TK-10 renal, 134%; with ACHN renal it was 103%; in the experiment with CAKI-1 renal, 85.4%; in the experiment with A498 renal it was 72.8%; with CCRF-CEM leukemia, 93.1%. Besides, the growth in the experiment with MOLT-4 leukemia is 93.3%.
As to `C/C(=C(/c1ccc(Cl)cc1)c1ccc(OCCN2CCCCC2)cc1)c1ccccc1`, the growth is 24.8% in the experiment on HCT-15 colon; 3.98% (active) with HT29 colon; 90.7% in the experiment with SNB-75 CNS; 86.7% with SNB-19 CNS; 66.5% in the experiment on U251 CNS; 66.8% in the experiment with PC-3 prostate. For the same compound, the growth with SK-MEL-5 melanoma is 62%; with UACC-62 melanoma it was 64.9%; in the experiment with LOX IMVI melanoma, 59.9%; with SK-MEL-28 melanoma, 91.5%; in the experiment on EKVX NSCLC, 70.7%; with SN12C renal, 77%. The growth with UO-31 renal is 59.7%; with TK-10 renal, 94.1%; in the experiment with ACHN renal, 103%; in the experiment with CAKI-1 renal, 89.4%; with A498 renal, 80.3%; in the experiment with CCRF-CEM leukemia, 60.6%. Moreover, in the experiment on MOLT-4 leukemia, the growth is 83.4%.
On to `O=C(CNc1nc2ccccc2s1)Nc1ccc(-c2nc3ccccc3s2)cc1`, for which the growth in the experiment with HCT-15 colon was 105%; with HT29 colon, 109%; in the experiment with SNB-75 CNS, 99%; with SNB-19 CNS it was 100%; with U251 CNS, 89.1%; in the experiment with PC-3 prostate, 95%. The growth was 103% with SK-MEL-5 melanoma; 94.6% in the experiment with UACC-62 melanoma; 75.8% in the experiment on LOX IMVI melanoma; 113% with SK-MEL-28 melanoma; 110% with EKVX NSCLC; 103% in the experiment with SN12C renal. The growth in the experiment with UO-31 renal is 80.5%; in the experiment on TK-10 renal, 96.7%; in the experiment with ACHN renal, 107%; in the experiment on CAKI-1 renal, 100%; in the experiment with A498 renal, 93.8%; in the experiment on CCRF-CEM leukemia, 111%. For the same compound, the growth in the experiment on MOLT-4 leukemia is 84.2%.
In the case of `COCC(=O)NC/C=C/c1ccc2ncnc(Nc3ccc(Oc4ccc(C)nc4)c(C)c3)c2c1`, the growth was 33.3% in the experiment with HCT-15 colon; 12.2% with HT29 colon; 57.2% in the experiment on SNB-75 CNS; 77.9% in the experiment with SNB-19 CNS; 62.9% in the experiment with U251 CNS; 74.1% in the experiment on PC-3 prostate. For the same compound, the growth in the experiment on SK-MEL-5 melanoma is 13.1%; with UACC-62 melanoma it was 7.95% (active); in the experiment on LOX IMVI melanoma, 31.7%; with SK-MEL-28 melanoma, 12.2%; in the experiment with EKVX NSCLC it was 38.9%; with SN12C renal, 34.9%. For the same compound, the growth was 16.8% in the experiment on UO-31 renal; 5.8% (active) in the experiment with TK-10 renal; 16.1% in the experiment on ACHN renal; 18.6% in the experiment with CAKI-1 renal; 24.6% in the experiment on A498 renal; 79.2% in the experiment on CCRF-CEM leukemia. Besides, in the experiment with MOLT-4 leukemia, the growth was 29.3%.
On to `CC(=O)c1cnc2ccc(-c3cc(Cl)c(O)c(Cl)c3)nc2c1NC1CCC(CN(C)C)CC1` (configuration not stated), for which the growth with HCT-15 colon was 0.375% [2.5 µM] (active); with HT29 colon, 0.58% [2.5 µM] (active); in the experiment on SNB-75 CNS, -96.9% [2.5 µM] (active); in the experiment on SNB-19 CNS, 5.41% [2.5 µM] (active); in the experiment on U251 CNS, -26.6% [2.5 µM] (active); in the experiment on PC-3 prostate it was -12% [2.5 µM] (active). Moreover, the growth in the experiment with SK-MEL-5 melanoma is -86.5% [2.5 µM] (active); in the experiment with UACC-62 melanoma, -70.9% [2.5 µM] (active); in the experiment on LOX IMVI melanoma it was -61.2% [2.5 µM] (active); in the experiment on SK-MEL-28 melanoma, -39.8% [2.5 µM] (active); in the experiment with EKVX NSCLC, -15.9% [2.5 µM] (active); with SN12C renal it was -7.95% [2.5 µM] (active). In addition, the growth is -33.1% [2.5 µM] (active) in the experiment with UO-31 renal; -59.7% [2.5 µM] (active) in the experiment with TK-10 renal; -0.784% [2.5 µM] (active) with ACHN renal; -49.4% [2.5 µM] (active) with CAKI-1 renal; -88% [2.5 µM] (active) in the experiment on A498 renal; 1.45% [2.5 µM] (active) in the experiment on CCRF-CEM leukemia. Further, the growth in the experiment on MOLT-4 leukemia was -36.4% [2.5 µM] (active).
